Source: PubChem BioAssay (NCATS)
Several values for one entry are separate records, joined by “and”; a condition that tells them apart may be missing. Identical values can stand only once. Values without a mark were called inactive. Calls follow the shape of the full dose curve.

Each molecule was assayed against Glucocorticoid receptor (Homo sapiens) (UniProt P04150) (assay: GR-EFC Redistribution (AID 451)). Details: CHO-K1 GR-EFC translocation, beta-gal luminescence, 2 h.
Excerpt: NIH Molecular Libraries Screening Centers Network [MLSCN]
NIH Chemical Genomics Center [NCGC]
The glucocorticoid receptor (GR) is a cytoplasmic receptor that belongs to the nuclear receptor family of ligand-dependent transcription factors. Upon glucocorticoid binding to its receptor, the glucocorticoid-GR complex translocates into the nucleus, where it binds as a dimer to specific DNA sequences (glucocorticoid response elements), enhancing or suppressing transcription of a wide variety of glucocorticoid-responsive genes. In addition to their important roles in normal physiology and metabolism, glucocorticoids are administered exogenously as treatments for a wide variety of allergic, autoimmune, and neoplastic conditions. Identification of compounds that modulate aspects of GR signalling would be useful in dissecting glucocorticoid response pathways as well as developing GR modulators with more targeted clinical effects.
Traditionally, GR modulators have been identified using receptor binding or direct transactivation assays. However, assays for glucocorticoid-dependent nuclear translocation can also be used to screen for compounds affecting GR signaling.
Immunocytochemical staining has been used to assay for GR translocation, but is not suitable for high throughout screening due to the multiple reagent addition and wash steps required. Recently, a novel cell-based GR assay in Enzyme Fragment Complementation (EFC) format was developed by DiscoveRx (Fremont, CA). The assay uses EFC of b-galactosidase (b-gal) as an indicator of GR-translocation in engineered CHO-K1 biosensor cells. The enzyme acceptor (EA) fragment of b-gal resides in the nucleus , as designed through the use of a proprietary set of sequence additions and modifications. The small peptide enzyme donor (ED) fragment of b-gal is fused directly to the C-terminus of GR, and is localized in the cytoplasm is the absence of receptor signaling. Upon binding to a GR ligand, the complex translocates to the nucleus, where intact enzyme activity is restored by complementation and b-gal activity is detected. We optimized this GR-EFC assay in homogenous 1536-well plate assay format for high throughput screening.
NCGC Assay Protocol Summary:
CHO-K1 cells stably expressing NLS-enzyme acceptor fragment (EA) of b-gal and GR-enzyme donor (ED) fragment of b-gal were maintained in F12 medium (Invitrogen, Carlsbad, CA) at 37 Celsius degrees under a humidified atmosphere containing 5% CO2 and 95% air. The medium contained 10% FBS, 2 mM L-glutamine, 50 U/ml penicillin 50 ug/ml streptomycin, and 250 ug/ml hygromycin and 500 ug/ml G418 (Invitrogen).
GR-translocation was measured beta-gal enzyme activity using the PathHunter Detection Kit containing cell membrane permeablizing reagent and beta-gal substrate (DiscoveRx, Fremont, CA). All compounds were screened as titrations from 0.6 nM to 46 uM final concentration. The assay was performed in 1536-well format as follows:
5 uL cell suspension (1,000 cells)/well
Incubation at 37 Celsius degrees for two hours
1.25 uL 1X detection buffer from the kit supplied by DiscoveRx
Incubation at room temperature for one hour
Read plate in luminescence mode in ViewLux plate reader (PerkinElmer)
Keywords: NIH Roadmap, MLSCN, MLI, MLSMR, GR-EFC, GREFC, qHTS, NCGC
Potency is read from the fitted curve at half-maximal effect.

Glucocorticoid receptor (Homo sapiens), sequence (P04150 whole entry, looked up): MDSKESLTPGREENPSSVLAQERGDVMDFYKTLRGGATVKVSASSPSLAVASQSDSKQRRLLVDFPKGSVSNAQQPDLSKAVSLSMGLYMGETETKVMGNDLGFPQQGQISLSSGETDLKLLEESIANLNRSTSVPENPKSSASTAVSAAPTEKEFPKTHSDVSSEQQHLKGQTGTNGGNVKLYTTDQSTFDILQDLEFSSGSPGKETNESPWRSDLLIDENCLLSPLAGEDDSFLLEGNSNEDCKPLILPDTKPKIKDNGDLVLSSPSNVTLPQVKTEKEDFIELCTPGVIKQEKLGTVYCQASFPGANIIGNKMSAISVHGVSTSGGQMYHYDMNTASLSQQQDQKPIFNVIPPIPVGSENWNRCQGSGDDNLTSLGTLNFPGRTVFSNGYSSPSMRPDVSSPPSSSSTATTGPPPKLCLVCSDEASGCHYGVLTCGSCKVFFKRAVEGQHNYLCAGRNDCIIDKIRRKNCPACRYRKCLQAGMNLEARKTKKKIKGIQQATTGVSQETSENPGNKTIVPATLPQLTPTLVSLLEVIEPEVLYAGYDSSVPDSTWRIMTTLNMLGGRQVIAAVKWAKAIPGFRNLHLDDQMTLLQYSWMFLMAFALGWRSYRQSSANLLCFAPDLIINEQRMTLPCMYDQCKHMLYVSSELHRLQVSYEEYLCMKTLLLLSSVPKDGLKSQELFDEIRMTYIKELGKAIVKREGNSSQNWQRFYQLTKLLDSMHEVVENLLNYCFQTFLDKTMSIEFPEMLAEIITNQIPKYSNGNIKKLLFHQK

Row | SMILES | Potency
1 | CCCCCCCC/C=C\CCCCCCCC(=O)NCc1ccc(O)c(OC)c1 | > 46 µM
2 | CC(C)[N+](C)(CCOC(=O)C1c2ccccc2Oc2ccccc21)C(C)C | > 46 µM and > 20.6 µM
3 | C[n+]1cc2c3c(ccc2c2ccc4cc5c(cc4c21)OCO5)OCO3 | > 46 µM and > 20.6 µM
4 | Cc1ccc(S(=O)(=O)NC(=O)NN2CCCCCC2)cc1 | > 46 µM and > 20.6 µM
5 | COc1ccc2c(c1OC)C(=O)O[C@@H]2[C@H]1c2c(cc3c(c2OC)OCO3)CCN1C | > 46 µM
6 | CC(=O)Nc1nnc(S(N)(=O)=O)s1 | > 46 µM and > 20.6 µM
7 | CCCC(C(=O)OCCN(CC)CC)(c1ccccc1)c1ccccc1 | > 46 µM and > 20.6 µM
8 | CCCN(CCC)CCc1cccc2c1CC(=O)N2 | > 46 µM
9 | C[N+](C)(C)CCOC(=O)CCC(=O)OCC[N+](C)(C)C | > 46 µM
10 | CN1CCN(CC(=O)N2c3ccccc3C(=O)Nc3cccnc32)CC1 | > 46 µM and > 20.6 µM
11 | CN(C)CCN(Cc1cccs1)c1ccccn1 | > 46 µM and > 20.6 µM
12 | O=C(O)CN(CCOCCOCCN(CC(=O)O)CC(=O)O)CC(=O)O | > 46 µM
13 | CN1CCN(C2=Nc3ccccc3Oc3ccc(Cl)cc32)CC1 | > 46 µM and > 20.6 µM
14 | C#CCN(C)CCCOc1ccc(Cl)cc1Cl | > 46 µM and > 20.6 µM
15 | COc1cc2c(cc1OC)-c1cc(=Nc3c(C)cc(C)cc3C)n(C)c(=O)n1CC2 | > 46 µM
16 | CC1=C(C)C(=O)C(CCCCC#CCCCC#CCO)=C(C)C1=O | > 46 µM
17 | COc1ccc([C@@H]2Sc3ccccc3N(CCN(C)C)C(=O)[C@@H]2OC(C)=O)cc1 | > 46 µM
18 | CN(C(=O)CCCOc1ccc2[nH]c(=O)ccc2c1)C1CCCCC1 | > 46 µM
19 | O=C(O)CN(CCN(CC(=O)O)CC(=O)O)CCN(CC(=O)O)CC(=O)O | > 46 µM and > 20.6 µM
20 | NC(N)=NC(=O)Cc1c(Cl)cccc1Cl | > 46 µM and > 20.6 µM

Row | SMILES | Potency
21 | CCCCNC(=O)NS(=O)(=O)c1ccc(C)cc1 | > 46 µM and > 20.6 µM
22 | CCN(CC)CCNC(=O)c1cc(S(C)(=O)=O)ccc1OC | > 46 µM and > 20.6 µM
23 | COc1cc(C(=O)OCCCN2CCCN(CCCOC(=O)c3cc(OC)c(OC)c(OC)c3)CC2)cc(OC)c1OC | > 46 µM and > 20.6 µM
24 | CCc1cccc(N(C)C(N)=Nc2cccc3ccccc23)c1 | > 46 µM
25 | CCN1CCc2nc(N)oc2CC1 | > 46 µM
26 | Cc1nc2c([nH]1)c(=O)n(C)c(=O)n2Cc1ccco1 | > 46 µM
27 | C[N+](C)(C)CCCCCCCCCC[N+](C)(C)C | > 46 µM and > 20.6 µM
28 | CN(C)CCOC(=O)COc1ccc(Cl)cc1 | > 46 µM and > 20.6 µM
29 | Cc1ccc(Cl)c(Nc2ccccc2C(=O)O)c1Cl | > 46 µM and > 20.6 µM
30 | CCCCNc1ccc(C(=O)OCCN(C)C)cc1 | > 46 µM and > 20.6 µM
31 | CC(C)NNC(=O)c1ccncc1 | > 46 µM and > 20.6 µM
32 | N[C@@H](COP(=O)(O)O)C(=O)O | > 46 µM
33 | CCN(CC)CCNC(=O)c1ccc(NC(C)=O)cc1 | > 46 µM
34 | Cc1nc2ccccn2c(=O)c1CCN1CCC(C(=O)c2ccc(F)cc2)CC1 | > 46 µM
35 | Brc1c(NC2=NCCN2)ccc2nccnc12 | > 46 µM
36 | CC(C)(Oc1ccc(CCNC(=O)c2ccc(Cl)cc2)cc1)C(=O)O | > 20.6 µM
37 | CCn1nc(C(=O)O)c(=O)c2cc3c(cc21)OCO3 | > 46 µM and > 20.6 µM
38 | CN(C)CCCN1c2ccccc2Sc2ccc(C(F)(F)F)cc21 | > 46 µM and > 20.6 µM
39 | O=C(CCCN1CCC(O)(c2cccc(C(F)(F)F)c2)CC1)c1ccc(F)cc1 | > 46 µM
40 | FC(F)(F)c1ccccc1-n1ccnc1 | > 46 µM
